Common to all, as to experiment: NCI-60 one-dose screen, 48 h (100 = growth as untreated, 0 = no growth, -100 = all killed)
What all share (settings): 10 µM unless noted

For assay [1], the system named is T-47D breast.
Assay [2] has as its system MDA-MB-435 melanoma.
Assay [3] relates to SW-620 colon.
Assay [4] relates to MCF7 breast.
For assay [5], the system named is HCT-116 colon.
Assay [6] has as its system HCC-2998 colon.
Assay [7] relates to KM12 colon.
Assay [8] has as its system BT-549 breast.

This is part of a sample that, as a whole, favours compounds with a hit. Of some 83,000 tested, about 20% had one in any assay.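 Each cell line was grown in a 96-well plate and treated with one concentration of compound for 48 hours. Values below 10 were considered active.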 Unmarked numbers belong to inactive results. Active and inactive are the calls of the source.

For `O=C1OCC2=C1C(c1ccncc1)c1cc3c(cc1N2CCO)OCO3` (stereo unspecified), the growth in assay [1] is 91.1%; in assay [2], 96.7%; in assay [3], 93.4%; in assay [4] it was 96.3%; in assay [5], 107%; in assay [6], 103%. In addition, in assay [7], the growth was 97.8%.
As for `CC[C@@H]1O[C@H](O[C@@H](c2cnc[nH]2)[C@H](NC(=O)c2nc([C@H](CC(N)=O)NC[C@@H](N)C(N)=O)nc(N)c2C)C(=O)N[C@H](C)[C@H](O)[C@H](C)C(=O)N[C@@H](C(=O)NCCc2nc(-c3nc(C(=O)NCCCCN=C(N)N)cs3)cs2)[C@@H](C)O)[C@H](O[C@@H]2O[C@H](CO)[C@H](O)[C@H](OC(N)=O)[C@@H]2O)[C@H](C)[C@@H]1C`, the growth in assay [1] is 57.4%; in assay [8] it was 78.3%; in assay [2] it was 81.9%; in assay [3] it was 68.1%; in assay [6], 69.7%; in assay [7], 57.9%.
As for `CCCOc1ccc2nc(NC(=O)OC)[nH]c2c1`, the growth was 89.8% in assay [1]; 33.4% in assay [8]; -49.3% (active) in assay [2]; 22.8% in assay [3]; 9.34% (active) in assay [5]; -14% (active) in assay [6]. Besides, in assay [7], the growth is 5.74% (active).
Take `Cc1nc2ccccc2n1C(=O)C[C@@H]1NC(=S)NC1=O`: the growth is 96.7% in assay [1]; 97.8% in assay [2]; 99.4% in assay [3]; 93.9% in assay [4]; 92.5% in assay [5]; 102% in assay [6]. The growth in assay [7] is 102%.
For the compound `O=c1cc(/C(=C2/C=CC=N2)c2ccc[nH]2)c2cc(Cl)ccc2o1`, the growth in assay [1] was 32%; in assay [2] it was 9.82% (active); in assay [3], 34.8%; in assay [4] it was 70.9%; in assay [5], 44.2%; in assay [6], 89.7%. The growth in assay [7] is 38.9%.
In the case of `CCCCCCN(CCCCCC)C(=N)c1ccnc2ccccc12`, the growth is 88.1% in assay [1]; 73.8% in assay [8]; 61.8% in assay [2]; 59.8% in assay [3]; 31.2% in assay [5]; -59.9% (active) in assay [6]. Also, the growth in assay [7] was 71.1%.
Consider `C#CCOc1ccc2ncnc(N3CCN(C(=O)CCl)CC3)c2c1`, for which the growth in assay [1] is -48.7% [8.25 µM] (active); in assay [2] it was 86.6% [8.25 µM]; in assay [3] it was 47.1% [8.25 µM]; in assay [4], 65.1% [8.25 µM]; in assay [5], 27.7% [8.25 µM]; in assay [6] it was 112% [8.25 µM]. For the same compound, the growth in assay [7] is 108% [8.25 µM].
On to `CCc1nc(N)nc(N)c1C#CC(C)c1cc(-c2ccnc(C)c2)c2oc(C)nc2c1` (stereo unspecified), for which the growth is 9.59% (active) in assay [1]; 19.4% in assay [2]; 16.9% in assay [3]; 8.57% (active) in assay [4]; 11.6% in assay [5]; 13% in assay [6]. Moreover, the growth in assay [7] was 5.92% (active).
`Cc1cc(C)nc(SC2=C(Nc3cc(Cl)ccc3O)C(=O)N(Cc3ccccc3)C2=O)n1`: the growth was 60.8% [30 µM] in assay [1]; 85.2% [30 µM] in assay [8]; 71.6% [30 µM] in assay [2]; 91.8% [30 µM] in assay [3]; 46.4% [30 µM] in assay [4]; -23.1% [30 µM] (active) in assay [7].
For `Cc1cc(N2CCN(c3ccnc4cc(Cl)ccc34)CC2)nc(NC2CCCCC2)n1`, the growth in assay [1] was 7.8% (active); in assay [8], 51.9%; in assay [2], -6.47% (active); in assay [3] it was 14.9%; in assay [4] it was 12.8%; in assay [6], 18.2%. In assay [7], the growth is 30.1%.
In the case of `COc1cc(C)c(C2C(C#N)=C(N)Oc3n[nH]c(-c4cccs4)c32)cc1C(C)C` (stereo unspecified), the growth in assay [1] is 84.4%; in assay [2] it was 105%; in assay [3], 101%; in assay [4], 91.5%; in assay [5], 103%; in assay [6], 93.5%. In addition, the growth in assay [7] was 98.6%.
In the case of `N#CCCN=Nc1c(O)[nH]c2ccc([N+](=O)[O-])cc12`, the growth in assay [1] is 93.1%; in assay [2] it was 111%; in assay [3] it was 99.9%; in assay [4] it was 86.8%; in assay [5], 96.5%; in assay [6], 111%. The growth in assay [7] was 101%.
`COc1cc(-c2nn(-c3ccc(C(=O)O)cc3)cc2C(=O)O)ccc1O`: the growth in assay [1] is 93.2%; in assay [8], 70.3%; in assay [2] it was -5.36% (active); in assay [3], 32.1%; in assay [4], 35.3%; in assay [6], 91.3%. Further, in assay [7], the growth was 42.5%.
For `O=C(CCCCC(=O)N/N=C\c1ccccc1O)N/N=C\c1ccccc1O`, the growth in assay [1] was 35.5%; in assay [8] it was 38.4%; in assay [3], 34.2%; in assay [4], 27.5%; in assay [5] it was 25.5%; in assay [6], 21.4%. Also, the growth in assay [7] is 33.6%.
For the compound `CCCSc1ccc2nc(NC(=O)OC)[nH]c2c1`, the growth is 57.4% in assay [1]; 45.5% in assay [8]; -51% (active) in assay [2]; 24% in assay [3]; 15.5% in assay [5]; -4.45% (active) in assay [6]. Also, in assay [7], the growth was 14%.
`CC(C)n1c(/C=C/[C@@H](O)C[C@@H](O)CC(=O)O)c(-c2ccc(F)cc2)c2ccccc21`: the growth in assay [1] was 72.7%; in assay [8], 60.6%; in assay [2], 55.8%; in assay [3], 72.9%; in assay [5] it was 22.1%; in assay [6], 77.7%. Also, the growth in assay [7] is 87.5%.
Regarding `O=C(CCl)Oc1ccc(-c2ccccc2)c(Br)c1`, the growth was 103% in assay [1]; 104% in assay [2]; 104% in assay [3]; 103% in assay [4]; 108% in assay [5]; 109% in assay [6]. For the same compound, in assay [7], the growth was 104%.
For `CC[C@@H](C(=O)[C@@H](C)[C@@H](O)[C@H](C)[C@@H]1O[C@@H]([C@@H](CC)C(=O)O)CC[C@@H]1C)[C@H]1OC2(C=C[C@@H](O)[C@]3(CC[C@@](C)([C@H]4CC[C@](O)(CC)[C@H](C)O4)O3)O2)[C@H](C)C[C@@H]1C` (stereo partly specified), the growth was 27.2% in assay [1]; -12.3% (active) in assay [8]; -76.2% (active) in assay [2]; 16.2% in assay [3]; 12% in assay [5]; 10.7% in assay [6]. Besides, the growth in assay [7] was 12.2%.
Turning to `CCOc1ccc(C(C)=O)cc1NC(=O)c1cccc(-c2nnn(CC)n2)c1`, the growth in assay [1] is 29.6%; in assay [8] it was 58.5%; in assay [2] it was -47.6% (active); in assay [3], 31.2%; in assay [4], 32.5%; in assay [7], 23.8%.
As for `Cc1cc(N2CCOCC2)nc(NCc2cc(Nc3ccnc4cc(Cl)ccc34)ccc2F)n1`, the growth in assay [1] is -34.9% (active); in assay [8], -37.7% (active); in assay [2], -79.5% (active); in assay [3], -69.9% (active); in assay [4], -55.9% (active); in assay [6], -69% (active). Further, in assay [7], the growth was -61.9% (active).
On to `Cc1ccc(-c2onc3c(=O)[nH]nc(-c4ccccc4)c23)cc1`, for which the growth in assay [1] was 37.1%; in assay [2], -34.6% (active); in assay [3] it was 34.7%; in assay [4], 24%; in assay [5] it was 25.8%; in assay [6], 60.5%. For the same compound, in assay [7], the growth is 29.3%.
Take `COC(=O)[C@]12CCC(C)(C)C[C@H]1[C@H]1C(=O)C[C@@H]3[C@@]4(C)c5c([nH]c6ccccc6c5=O)C(C)(C)[C@@H]4CC[C@@]3(C)[C@]1(C)CC2`: the growth was 52.6% in assay [1]; 57.5% in assay [2]; 71.2% in assay [3]; 44.5% in assay [4]; 33.8% in assay [5]; 72.3% in assay [6]. For the same compound, the growth in assay [7] was 72.9%.
For `COc1ccc(-n2nc(C)c3c(Oc4ccc(NC(=O)Nc5c(Cl)cccc5Cl)cc4)ncnc32)cc1`, the growth in assay [1] is 87.4%; in assay [8], 117%; in assay [2] it was 100%; in assay [3], 95.7%; in assay [4], 96.4%; in assay [6] it was 100%. The growth in assay [7] was 100%.
Take `CCN1CCN(c2nc(NCCNc3ccnc4cc(Cl)ccc34)c3ccccc3n2)CC1`: the growth in assay [1] was -10.8% (active); in assay [8], 51.8%; in assay [2], -66.2% (active); in assay [3] it was 1.44% (active); in assay [4], 18.6%; in assay [6], 35.8%. Also, in assay [7], the growth is 7.58% (active).
Turning to `C=CCSSc1ncnc2c1ncn2C1OC(CO)C(O)C1O` (stereo unspecified), the growth in assay [1] was 24.3%; in assay [8], 54.8%; in assay [2] it was 22.5%; in assay [3], 53.8%; in assay [4], 4.74% (active); in assay [6], 35.1%. Besides, the growth in assay [7] is 37.1%.
Take `O=C1NC(=Nc2ccc(O)cc2)S/C1=C\c1cccc(Cl)c1`: the growth in assay [1] was 76%; in assay [8] it was 64.9%; in assay [2], 2.14% (active); in assay [3] it was 30.7%; in assay [4] it was 18.6%; in assay [6] it was 83.8%. Moreover, the growth in assay [7] was 21.9%.
Regarding `Nc1n[nH]c2ccc([C@@H]3Nc4ccc5[nH]ncc5c4[C@H]4C5C=CC(C5)[C@@H]34)cc12` (stereo partly specified), the growth in assay [1] was 80%; in assay [2], -28.1% (active); in assay [3] it was 22.8%; in assay [4], 17.8%; in assay [5], 6.63% (active); in assay [6], 14.3%. Besides, in assay [7], the growth is 10.4%.

For the origin of these results see PubChem BioAssay (NCI).
